Measurements as given in PubChem BioAssay AID1422 (Emory University Molecular Libraries Screening Center, 2008).
“And” between values parts separate entries of the source, which are not always exact repeats. Equal values may be shown once. In all, about 260,000 compounds went through this assay and about 1,300 (0.5%) were called active. The sample holds actives, similar compounds and a random draw of the others, so the mix is not that of the screen.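 How the source made its calls: active means percent inhibition above 40 after rounding to a whole number; inactive means the rest.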 The source holds several records for some structures; these can differ, active in one and inactive in another.

These compounds were tested against Prostaglandin E2 receptor EP2 subtype (Homo sapiens) (UniProt P43116) (assay: blockers of PGE2-driven EP2 cAMP signalling – TR-FRET cAMP, C6 glioma cells, primary screen (AID 1422;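 further: rat C6 glioma host cells with rolipram phosphodiesterase inhibitor present; the protocol text gives 20 µM as final concentration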)). Details: C6 glioma cells expressing human EP2, cAMP TR-FRET; at 25 µM; stronger effect = higher value; cells stimulated with saturating PGE2.
Sequence of Prostaglandin E2 receptor EP2 subtype (Homo sapiens) (P43116 whole entry, looked up): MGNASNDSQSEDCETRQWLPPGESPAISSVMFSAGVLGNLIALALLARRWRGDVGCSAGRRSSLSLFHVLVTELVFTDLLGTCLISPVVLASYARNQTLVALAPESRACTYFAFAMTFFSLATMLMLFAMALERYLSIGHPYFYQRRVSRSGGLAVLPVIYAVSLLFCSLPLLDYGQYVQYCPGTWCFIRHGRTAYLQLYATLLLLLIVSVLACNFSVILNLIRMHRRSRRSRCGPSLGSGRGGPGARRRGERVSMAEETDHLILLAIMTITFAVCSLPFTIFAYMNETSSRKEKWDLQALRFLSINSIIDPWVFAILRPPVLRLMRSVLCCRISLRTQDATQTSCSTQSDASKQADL

SMILES | inhibition
Cc1ccc(N2CCCC2=O)cc1S(=O)(=O)NC1CCCNC1=O (configuration not stated) | 5.07% (inactive)
CC1=NN(Cc2ccccc2)C(=O)/C1=C/c1ccc(N(C)C)cc1 | 18.2% (inactive)
CCCN1/C(=C/c2ccc3ccccc3[n+]2CC)Sc2cc(NC(C)=O)ccc21 | 13.2% (inactive)
O=C(O)CC1=C(Nc2ccccc2)C(=O)N(c2ccccc2)C1c1ccc(Cl)cc1 (configuration not stated) | 5.93% (inactive)
Cc1cc2cc3c(cc2n2c(SCC(=O)Nc4ccc(Cl)cc4)nnc12)OCCO3 | 19.1% (inactive)
O=C1c2cccc3cc(Br)cc(c23)C(=O)N1Nc1ccccc1 | 7.35% (inactive)
CCCc1nc2ccccc2n1CC(O)COc1ccc(F)cc1 (configuration not stated) | 10.9% (inactive)
Cc1nn(C)cc1S(=O)(=O)N(Cc1ccncc1)C1CC1 | 7.77% (inactive)
CC1CCc2c(sc3ncn4c(SCC(=O)N5CCc6ccccc65)nnc4c23)C1 (configuration not stated) | 16.8% (inactive)
CC(C)(C)c1cnnn1-c1ccc(S(N)(=O)=O)cc1 | 3.83% (inactive)
O=C(/C=C/c1ccc(Cl)c([N+](=O)[O-])c1)c1ccc(O)cc1 | 2.09% (inactive)
COc1cc(OC)c(OC)cc1/C=N/Nc1ncnc2c1[nH]c1ccc(C)cc12 | 5.82% (inactive)
COc1ccc(Nc2ncnc3sc(-c4ccccc4)cc23)c(OC)c1 | 15.7% (inactive)
CCN(CC)CCCN1C(=O)C(O)=C(C(=O)c2ccc(C)o2)C1c1ccccc1F (configuration not stated) | 13.9% (inactive)
Cc1ccc(NC=C2C(=O)OC(C)(C)OC2=O)cc1Cl | 10% (inactive)
O=C(O)C1CCN(C(=O)OCc2ccccc2)CC1 | 7.11% (inactive)
COc1ccc2c(c1)NC1(CCN(C(=O)c3ccc(Cl)nc3)CC1)c1cccn1-2 | 13% (inactive)
CC1Cc2cc(C(O)CN3CCCC3)ccc2N1C(=O)C(C)(C)C (configuration not stated) | 6.03% (inactive)
C/C(N[O-])=C(\C)[N+]([O-])=[Co].CC(=N\[O-])/C(C)=N/[O-].[CH2-]CCN1CCOCC1.c1ccncc1 | 42.1% (active)

SMILES | inhibition
COc1ccc(-c2cc(C(F)(F)F)nc(SCC(=O)N3CCCCC3C)n2)cc1 (configuration not stated) | 52.4% (active)
O=C(NC1CCCC1)C(c1ccccc1F)N(Cc1ccco1)C(=O)Cc1c[nH]c2ccccc12 (configuration not stated) | 11.9% (inactive)
Cc1nnc2sc(-c3ccc(NC(=O)c4ccc(Br)o4)cc3)nn12 | 15% (inactive)
O=c1c2ccc(Br)c3cccc(c32)c2nc3ccccc3n12 | 6.4% (inactive)
OC[C@@H]1O[C@H](n2cnc3c(SCc4ccccc4)ncnc32)[C@H](O)[C@H]1O | 48.2% (active)
N#CSc1ccc(N2CCCCC2)cc1 | 6.1% (inactive)
Nc1nc(SCc2ccc([N+](=O)[O-])cc2)c2ncn(C3OC(CO)C(O)C3O)c2n1 (configuration not stated) | 9.89% (inactive)
C[N+]1(CCN=C=NC2CCCCC2)CCOCC1 | 42.8% (active)
COc1ccc(N(CC(=O)N2CCN(c3ccc(F)cc3)CC2)S(C)(=O)=O)cc1 | 6.08% (inactive)
CN1CCN(C(c2ccc(Cl)cc2)c2nnnn2Cc2ccco2)CC1 (configuration not stated) | 13.3% (inactive)
Cc1ccc(-c2cc(N)c(=O)n(CC(=O)N3c4ccccc4CC3C)n2)o1 (configuration not stated) | 9.35% (inactive)
CCN1/C(=C\c2ccc3ccccc3[n+]2CC)Sc2cc(C)ccc21 | 88.5% (active)
COc1ccccc1NC(=O)c1sc(NC(=O)c2cccc(C)c2)c(C#N)c1C | 11.9% (inactive)
C(=N/N1CCN(c2ccccc2)CC1)/c1cccs1 | 6.51% (inactive)
COc1ccccc1/C=N\Nc1cc(C)nc(-n2nc(C)cc2C)n1 | 3.92% (inactive)
Cc1ncc([N+](=O)[O-])n1Cc1nnc(N)s1 | 11.5% (inactive)
COCCNS(=O)(=O)c1ccc2[nH]c(=O)[nH]c2c1 | 9.6% (inactive)
CCc1ccc2nc3sc(C(=O)Nc4nnc(CC)s4)c(N)c3cc2c1 | 90.2% (active) and 26.4% (inactive)
O=C1c2cccc3cccc(c23)C(=O)N1c1ccc(N2C(=O)c3cccc4cccc(c34)C2=O)cc1 | 9.96% (inactive)

SMILES | inhibition
CC(C)(C)NC(=O)Cn1nc(-c2nccc3ccccc23)oc1=O | 2.81% (inactive)
CCn1cc(C(=O)N[C@@H](C)Cn2nnc3ccccc32)c(=O)c2ccc(C)nc21 | 9.07% (inactive)
Cc1cc2nc(-c3ccc(SCC(=O)N4CCCCC4C)nc3)[nH]c2cc1C (configuration not stated) | 12.4% (inactive)
Cc1cc(C)cc(-c2nnc(SCC(=O)N3c4ccccc4CC3C)o2)c1 (configuration not stated) | 15.9% (inactive)
COc1ccc(NC(=O)CSc2nnc3c4c5c(sc4ncn23)CC(C)CC5)cc1 (configuration not stated) | 46.8% (active)
COc1ccc2[nH]c(=O)c(CN(Cc3ccco3)S(=O)(=O)c3c(C)ccc4nsnc34)cc2c1 | 46.1% (active)
c1ccc2c(c1)OCC(CNc1ncnc3nc[nH]c13)O2 (configuration not stated) | 10.3% (inactive)
Cc1cccc2cc(CN(Cc3cccs3)C(=O)Nc3ccc(Cl)cc3)c(=O)[nH]c12 | 6.58% (inactive)
Cc1ccc(-c2nc(C)sc2CC(=O)O)cc1 | 8.08% (inactive)
O=C1C=C(c2ccc(Cl)cc2)C(=O)N1Nc1ccccc1 | 134% (active)
CCOC(=O)c1cc(-c2ccc(Cl)s2)nc2c1c(C)nn2C | 41.6% (active)
COC(=O)c1ccccc1NC(=O)CSc1nnnn1C | 9.91% (inactive) and 10.9% (inactive)
O=[N+]([O-])c1cc([N+](=O)[O-])c2cccnc2c1O | 7.12% (inactive)
Cc1cc(Cl)ccc1OCC(=O)Oc1c(Cl)c(Cl)c(Cl)c(Cl)c1Cl | 50.2% (active)
COc1ccccc1CC(=O)Nc1ccc([N+](=O)[O-])cc1OC | 2.1% (inactive)
Cc1cc(C)cc(NC(=O)CSc2nc3c(c(=O)n(C)c(=O)n3C)n2C(C)C)c1 | 5.34% (inactive)
CC(=O)Nc1cc(C(=O)O)ccc1S(=O)(=O)c1ccc(Cl)cc1 | 5.25% (inactive)
CC(NC(=O)Nc1ccccc1)C(c1cccs1)N1CCN(c2ccccc2)CC1 (configuration not stated) | 6.9% (inactive)
Cc1c(O)c(Br)c(C)c(O)c1Br (tested in a mixture with another compound) | 105% (active)
